According to PubChem BioAssay (NCI):
The panel holds about 83,000 compounds, 20% with a hit somewhere; the sample as a whole holds those more often.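 The test compound was applied at a single concentration to cells in 96-well plates for 48 hours, and percent growth was recorded.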 Active and inactive are the calls of the source. The calls were made as follows: active = growth percent below 10; inactive = the rest.

System: HL-60(TB) leukemia
Assay: NCI-60 one-dose screen, 48 h (100 = growth as untreated, 0 = no growth, -100 = all killed)
Conditions: 10 µM unless noted

Compound | growth
CN1CCN(Cc2ccc(NC(=O)c3[nH]ncc3Nc3ncnc4sc5c(c34)CCCC5)cc2)CC1 | -67.4% (active)
O=c1ccc(N=Nc2ccc([N+](=O)[O-])cc2)ccc1O | 10% (inactive)
Cc1cc(C)c2nc3nc(C)cc(C)c3c(N)c2c1 | 45.8% (inactive)
COc1ccc(C(=O)O)cc1.[Ag] | -46% (active)
O=C1c2ccccc2OC=C(c2ccccc2)N1CCCCN1CCCCC1 | 58.1% (inactive)
COc1ccc(OC)c2c1C(=O)CC2C (stereo not given) | 103% (inactive)
C#CCN1C(=O)c2ccccc2N(CC#C)C12CCN(Cc1cn(CC(=O)Nc3ccccc3C(N)=O)nn1)CC2 | 86.6% (inactive)
COc1cc2c(c(O)c1Cl)C(=O)c1c(O)cc(C[C@H](C)O)cc1[C@H]2[C@H]1c2cc(C[C@H](C)O)cc(O)c2C(=O)c2c1cc(OC)c(Cl)c2O | 1.89% (active)
O[C@@H](c1cc(C(F)(F)F)nc2c(C(F)(F)F)cccc12)[C@H]1CCCCN1 | 59.4% (inactive)
CS(=O)(=O)Nc1cc(-c2ccc3ncnc(Nc4ccc5c(cnn5Cc5ccncc5)c4)c3c2)cnc1Cl | 15.4% (inactive)
CCOc1cc(NC(=O)c2ccccc2)c(OCC)cc1N | 109% (inactive)
Fc1ccc(CNc2c3ccccc3nc3ccccc23)cc1 | 21.3% (inactive)
O=C(/C=C/c1ccc(B(O)O)cc1)/C=C/c1ccc(B(O)O)cc1 | 21.7% (inactive)
OC(c1cc2cc(Cl)c(Cl)cc2c2cc(C(F)(F)F)ccc12)C1CCCCN1 (stereo not given) | -21% (active)
CCCCCCCCn1ccc2cc(NC(=O)Cn3cc(CN4CCN(CC)CC4)nn3)ccc21 | 63.9% (inactive)
C#CCn1cnc2cnc(Nc3cccc(NC(=O)C=C)c3)nc21 | 8.32% [6.25 µM] (active)
COc1cccc(/C=C2\COc3ccc(O)cc3C2=O)c1OC | -14.5% (active)
COc1cccc(-c2nc3sccn3c2-c2ccnc(NCCN3CCCN(C)S3(=O)=O)n2)c1 | 105% (inactive)
O=C1NC(=O)/C(=C/c2c(-c3ccccc3)nc3sc(COc4ccccc4)nn23)S1 | 91.1% (inactive)
O=NN(CCCl)C(=O)NCc1ccc(-c2ccc(CNC(=O)N(CCCl)N=O)cc2)cc1 | 88.6% (inactive)

Compound | growth
CSc1nnc(-c2sc3nnc(-c4ccccc4)c(-c4ccccc4)c3c2O)o1 | 107% (inactive)
CC(C)N1CC(=O)N2CSCC2C1=O (stereo not given) | 102% (inactive)
CS(=O)(=O)c1nccc(-c2c(-c3cccc(OCc4ccc(F)cc4)c3)nc3sccn23)n1 | 43.7% (inactive)
CC(=O)C(C(C)=O)C(c1ccccc1)C(C(C)=O)C(C)=O | 98.5% (inactive)
Fc1ccc(/C=N/n2c(-c3cc(Cl)cc(Cl)c3Cl)nn(CNc3ccc(Cl)nn3)c2=S)cc1 | 90.1% (inactive)
CC1(C)N=C(N)N=C(N)N1c1cccc(OCCOc2cccc([N+](=O)[O-])c2)c1 | 17.6% (inactive)
CC1(C)Nc2cccc3c(N=Nc4ccc(N=Nc5ccccc5)c5ccccc45)ccc(c23)N1 | 86.1% (inactive)
C(CCCSC1=NCCN1)CCSC1=NCCN1 | 76.2% (inactive)
COc1ccc2c(c1)NC(=O)CN2c1nc(C)nc2ccccc12 | -6.18% (active)
CCCCCCNC(=O)Oc1ccc(/C(=C(/CC)Cc2ccccc2)c2ccc(OCCCN(C)C)cc2)cc1 | 64.2% (inactive)
O=C(O)c1ccc(-n2cc(/C=N/Nc3ccc(Cl)cc3Cl)c(-c3ccccc3)n2)cc1 | -81.8% (active)
Cc1ccc(/C=C/C(=O)C(=O)/C=C/c2ccc(C)cc2)cc1 | 93.3% (inactive)
Cc1ccc(N2C(=O)CCC2=O)cc1 | 104% (inactive)
Cc1ccc2c(c1)c(-c1nc(-c3c[nH]c4ncccc34)cs1)cn2C | 84.1% (inactive)
N#Cc1c(Nc2ccc(N3CCOCC3)cc2)nc(SCC(=O)c2ccc(Br)cc2)nc1-c1ccccc1 | 86.2% (inactive)
O=C1NC(=O)c2c1c1c3ccccc3[nH]c1c1oc3cc(Br)ccc3c21 | 104% (inactive)
OCc1cnccc1NCCCCOc1ccc(Oc2ccccc2)cc1 | 22.7% (inactive)
CCN(CC)CC(=O)Nc1ccc2ncnc(Nc3ccc(Oc4cccc(F)c4)c(Cl)c3)c2c1 | 16.2% (inactive)
CCc1ccc(-c2nnc(COc3ccc(-c4nc5ccccc5[nH]4)cc3OC)o2)cc1 | 78.4% (inactive)
COc1cccc2c1C(=O)c1c(O)c3c(c(O)c1C2=O)C[C@@](O)(/C(C)=N/NC(=O)c1ccc(Cl)cc1)C[C@@H]3OC1CC(N)C(O)C(C)O1 (stereo not given in full) | -53.4% (active)
